Reference: PubChem BioAssay AID1458 (National Center for Advancing Translational Sciences (NCATS), 2008)
Screen size: about 210,000 compounds; about 5,900 (2.8%) were called active. Roughly 5% stayed inconclusive and do not appear here. Calls come from the whole dose curve; as a rule, active = well fitted activation curve with a large enough effect; inconclusive = small, poorly fitted or top-dose-only effect; inactive = no such curve, though single readings can be large or run the other way. Shown is part of a subset that was picked to be rich in actives. Entries that show only a call come without a potency.

Test: qHTS Assay for Enhancers of SMN2 Splice Variant Expression; note: nearly all actives have a fitted effect of over 55% in size
Conditions: HEK293 SMN2-luciferase splicing reporter, luminescence, 30-36 h; series mostly up to 46.1 µM
From the text: NIH Chemical Genomics Center [NCGC] NIH Molecular Libraries Probe Production centers Network [MLPCN] MLPCN Grant: R03 MH084179-01 Assay Submitter (PI): Elliot Androphy NCGC Assay Overview: Spinal muscular atrophy (SMA) is caused by insufficient levels of the survival motor neuron protein SMN. The SMN locus on chromosome 5q13 contains two inverted copies of SMN called SMN1 and SMN2 which are 99% identical at the amino acid level. SMN1 is a fully functional protein and SMN2 skips exon 7 90% of the time. Skipping of exon 7 produces non-functional protein product. 10% of the SMN2 protein includes exon 7 and is fully functional. In the SMA disease state, mutations in the SMN1 locus are the cause of the disease state. Because only 10% of SMN2 is of the fully functional form, it is not sufficient to overcome the deficiency produced by the loss of the SMN1 product. A therapy that either increase the amount of SMN2 product made or to increase the inclusion of exon 7 has been proposed for the treatment of SMA. We have designed an assay to identify small molecules that can increase the amount of functional SMN2 product by appending a luciferase reporter gene after the native SMN2 gene, such that inclusion of exon 7 in the expressed product places the luciferase sequence in frame, thus generating functional luciferase enzyme.
NCGC Assay Protocol Summary: This screen utilizes a luciferase reporter gene assay, combining the promoter and splicing based cassettes in tandem with the major portion of the native SMN2 cDNA, and then transfected into HEK293 cells. Compounds that increase luciferase signal presumably enhance expression of the functional SMN2 splice variant. Passaging media contained DMEM w/ glutamax (+phenol red) 10% FCS, 1x pen/strep, 200 ug/ml hygro, 1x sodium pyruvate. Assay media contained DMEM w/ glutamax (-phenol red) 10% FCS, 1x pen strep, 1x pyruvate Sequence, Parameter, Value, Description (1) Cells, […], 2000 cells/well, 1536 TC treated White solid bottom plate (2) Time, 10-12 hours, 37C 5% CO2 (3) Compound, 23 nl, MLSMR Library (4) Control Compound, 23 nL, Sodium butyrate st 4.5mM (final) conc (5) Time, 30-36 hours, 37C 5% CO2 (6) Reagent, 3 ul, One Glo (TM) from Promega (7) Time, 5-15 minutes, Room temp (8) Detector, Viewlux: luminescent read, 60 second integration, high speed 2x binning Keywords: Spinal muscular atrophy, SMA, SMN2, high throughput screening, MLSMR, MLPCN, NIH Roadmap, qHTS and NCGC
Potency is the fitted concentration of half-maximal effect.

SMILES | Potency
COc1cccc(CNC(=O)c2ccc3c(Cl)c4c(nc3c2)CCCC4)c1 | inactive
O=C(c1ccc2c(c1)N(Cc1ccc(Cl)cc1)C(=O)c1ccccc1S2(=O)=O)N1CCCCC1 | inactive
CCOC(=O)c1c(NC(=O)c2cc(CC)on2)sc(C(C)=O)c1C | inactive
COc1cccc(-c2nc3cc(C)ccc3o2)c1 | 11.2 µM (active)
CCC1CCCCN1S(=O)(=O)c1ccc(NC(=O)c2cc(=O)c3ccccc3o2)cc1 (stereo not drawn) | inactive
COC(=O)C1=C(c2ccccc2)c2ccccc2S(=O)(=O)N1CC(=O)Nc1ccccc1C(F)(F)F | inactive
N#Cc1ccc(OCc2nnc(-c3ccc([N+](=O)[O-])cc3)o2)cc1 | inactive
COc1ccc(NC(=O)C2CCN(c3ccc(Sc4ccc(C)cc4)nn3)CC2)c(OC)c1 | inactive
Cc1cccc(C(=O)O)c1 | inactive
COc1ccc(CNC(=O)c2cc3c(-c4ccccc4F)nn(C)c3s2)c(OC)c1 | inactive
Cc1nn(CC(=O)O)c(=O)c2cc3cc(F)ccc3n12 | inactive
COc1ccc(CNc2nc(-c3ccc(Cl)cc3)cc(C(F)(F)F)n2)cc1 | inactive
Cc1ccc(-c2csc(NC(=O)c3cccs3)n2)cc1 | 11.2 µM (active)
COc1ccc(Cl)cc1-n1c(CCC(=O)O)ccc1-c1ccc(C)cc1 | inactive
CCc1cc2c(cc3c(=O)n(CC(=O)NCc4cccc(Cl)c4)nc(CC)n32)s1 | inactive
CCc1ccc(S(=O)(=O)Nc2cc3c(C(=O)OCc4ccccc4)c(C)oc3c3ccccc23)cc1 | inactive
Cc1cc(-c2csc(N)n2)c(C)n1Cc1ccccc1 | inactive
COc1ccc(/C=C2\NC(=O)[C@@H]3Cc4ccccc4CN3C2=O)cc1 | inactive
CCn1nnnc1SCC(=O)c1ccc(C)cc1C | 2.82 µM (active)
Cc1cc(C)c2oc(C(=O)Nc3ccc(S(=O)(=O)N(C)c4ccccc4)cc3)cc(=O)c2c1 | inactive
N#Cc1ccccc1NC(=O)c1cccc(COc2ccc(Cl)cc2Cl)c1 | 0.794 µM (active)
O=c1c(Cl)c(NC2CC2)cnn1-c1ccccc1 | inactive
O=C(Nc1ccn(Cc2ccccc2)n1)c1n[nH]c([N+](=O)[O-])c1Cl | 3.16 µM (active)
Cc1nc2ccc(S(=O)(=O)NC(C(=O)NCc3ccccc3Cl)C(C)C)cc2s1 (stereo not drawn) | inactive
CCCN1CN=C(NS(=O)(=O)c2ccc(NC(C)=O)cc2)NC1 | inactive
O=C(O)CCCCc1nc2ccccc2s1 | inactive

SMILES | Potency
O=P(O)(O)C(O)c1ccc2ccccc2c1 (stereo not drawn) | inactive
COC(=O)c1ccccc1NC(=O)Cn1c(=O)n(-c2cccc(C(F)(F)F)c2)c(=O)c2c(C)c(C)sc21 | inactive
CS(=O)(=O)c1ccc2nc(NC(=O)C3CCCCC3)sc2c1 | inactive
Cc1csc(-c2coc3cc(O[C@@H]4O[C@H](CO)[C@@H](O)[C@@H](O)[C@H]4O)ccc3c2=O)n1 | 20 µM (active)
Cc1cccc(NC(=O)c2ccc3ccccc3n2)n1 | 12.6 µM (active)
O=C(c1cccs1)C1C(c2ccc(Br)cc2)NC(=S)NC1(O)C(F)(F)F (stereo not drawn) | 12.6 µM (active)
COc1ccc(C2NC(=O)N(C)C3=C2C(=O)N(c2ccc(C(=O)O)cc2)C3)cc1 (stereo not drawn) | inactive
COc1ccc(-c2cn3cccnc3n2)cc1 | 12.6 µM (active)
O=C(Cn1c(-c2cncs2)nc2ccccc21)NC1CCCC1 | inactive
O=C(Cn1ncc2c3ccccc3n(Cc3ccccc3)c2c1=O)NCc1ccccn1 | inactive
N#Cc1nc(/C=C/c2ccc(F)cc2)oc1NCc1ccc(F)cc1 | inactive
O=C(NCCc1c[nH]c2ccccc12)c1cc2ccccc2oc1=O | 17.8 µM (active)
N#Cc1ccc(-c2cccs2)nc1SCc1ccc(Br)cc1 | inactive
COc1ccc(Cn2cc(C(=O)c3ccc(C)cc3)c(=O)c3cc(OC)c(OC)cc32)cc1 | inactive
CC(C)CC(=O)NC(=S)NCc1ccccc1 | inactive
COc1ccc(CCNC(=O)CCCCn2c(=O)c3ccccc3n(Cc3ccccc3)c2=O)cc1OC | inactive
Fc1ccc(CSc2nnc(-c3cc4c(s3)-c3ccccc3CC4)o2)cc1 | inactive
COc1cc(C(=O)N2CCN(C(=O)COc3cccc(C)c3)CC2)cc(OC)c1OC | inactive
O=c1n(Cc2cccc(C(F)(F)F)c2)c2ccccc2c2nc(-c3ccccc3)nn12 | inactive
Cc1ccc2nc(-c3ccc(O)cc3)c(Nc3ccc4c(c3)OCO4)n2c1 | inactive
Cc1c(C=O)n(C)n(-c2ccccc2)c1=O | inactive
CN(Cc1ccccc1)C(=O)c1cc2c(=O)n(C)c3ccccc3c2s1 | inactive
Cc1cc(C)nc(N/N=C/c2c(C)oc3ccccc23)n1 | inactive
Cc1ccc(CCNC(=O)Cn2c(-c3cccs3)cc3cc(F)ccc32)cc1 | inactive
COc1cccc(CNC(=O)Cn2ncn3c(cc4ccccc43)c2=O)c1 | inactive
CCOc1ccc(C2C(C(=O)Nc3ccc(Cl)cc3)=C(C)Nc3nc(C(F)(F)F)nn32)cc1 (stereo not drawn) | inactive

SMILES | Potency
CCCCS(=O)(=O)c1oc(-c2cccs2)nc1S(=O)(=O)c1ccccc1 | inactive
O=C(CCn1c(SCC(=O)c2ccccc2)nc2ccccc2c1=O)NCc1ccc(F)cc1 | inactive
Cn1c(=NC(=O)c2cnccn2)sc2ccccc21 | 12.6 µM (active)
O=C(Nc1nnc(C2CC2)s1)c1ccccn1 | 2.82 µM (active)
CCCCCn1c(=O)[nH]c2cc(C(=O)Nc3cc(C)cc(C)c3)ccc2c1=O | inactive
COc1cccc(NC(=O)N2CCN(C(=O)c3nsc4ccccc34)CC2)c1 | inactive
COc1ccc(C2=CC(c3ccccc3Cl)n3nc(-c4ccc(Cl)cc4)nc3N2)cc1 (stereo not drawn) | inactive
CC(C)c1ccc(Nc2nnc(SCC(=O)c3nnc(-c4ccccc4)o3)s2)cc1 | 10 µM (active)
O=C(OCc1ccc(Br)cc1)c1cccc(-c2nnc(-c3ccccc3)o2)c1 | 2.24 µM (active)
O=C(c1ccc(F)cc1)N1CCCC(c2nc(-c3cccs3)no2)C1 (stereo not drawn) | inactive
O=C(CCc1ccccc1)Nc1cccc(-c2nnc(-c3ccco3)o2)c1 | 12.6 µM (active)
c1cnn(-c2cc(N3CCOCC3)ncn2)c1 | inactive
CCOC(=O)c1c(N)nn(C(=O)c2ccccc2)c1-c1ccccc1 | inactive
N#Cc1c(NC(=O)C2CC(Cl)=CCC2C(=O)O)sc2c1CCCCC2 (stereo not drawn) | inactive
CC(=C/c1ccccc1)/C=N/NC(=O)c1cc(C)oc1C | 15.8 µM (active)
CCCS(=O)(=O)c1c(Nc2ccccc2C)sc(C(=O)c2ccccc2)c1N | inactive
S=C(NCc1ccc2c(c1)OCO2)NCc1ccco1 | inactive
O=C(c1cn(-c2ccccc2)nc1-c1cccnc1)N1CCCCC1 | inactive
CSc1ccc(/C=N/NC(=O)c2cccc(Cl)c2)cc1 | 10 µM (active)
Cc1ccc(CCNC(=O)c2ccc3c(c2)N(Cc2cc(C)ccc2C)C(=O)c2ccccc2S3=O)cc1 (stereo not drawn) | inactive
CC1=C(C(=O)OCC2CCCCC2)C(c2c(F)cccc2Cl)CC(=O)N1 (stereo not drawn) | inactive
COc1ccc(Oc2coc3cc(OC(=O)c4cncc(Br)c4)ccc3c2=O)cc1 | inactive
N/C(=N\OC(=O)Cc1ccc([N+](=O)[O-])cc1)c1ccccn1 | inactive
COc1ccc(CNc2nc(-c3ccccc3)nn2C(=O)c2ccccc2OC)cc1 | inactive
Cc1cccc(NC(=O)c2cc3c(C)nn(-c4ccccc4)c3s2)c1 | inactive
CCCOc1cc(C)c(S(=O)(=O)n2nnc3ccccc32)cc1C | inactive

SMILES | Potency
Cc1ccc2cccc(NC(=O)c3cccc4ccccc34)c2n1 | inactive
Cc1ccc(C)n1-c1nnc(N2CCC(C(=O)NCc3ccc(F)cc3)CC2)s1 | inactive
COc1ccc(C(=O)N/N=c2\oc3ccccc3cc2C(N)=O)cc1 | inactive
COc1ccc(-c2c(C)nn3c(N4CCC(C(=O)NCCC(C)C)CC4)cc(C)nc23)cc1OC | inactive
COc1cc(CNCCSc2nnnn2C)ccc1OCc1ccc(Cl)cc1Cl | inactive
Cc1nn(-c2ccccc2)c2c1C(c1cccc([N+](=O)[O-])c1)N(c1ccccc1)C(=O)N2 (stereo not drawn) | inactive
O=C1NC(Nc2nc3ccccc3s2)(C(F)(F)F)C(=O)N1C1CCCCC1 (stereo not drawn) | inactive
O=C(CCOc1ccccc1)NCc1ccccc1 | inactive
COc1ccc(CCNC(=O)CCCn2c(=O)c3ccccc3n(Cc3ccc(C)cc3)c2=O)cc1OC | inactive
COC(=O)CSc1nc(C)c2ccc(OC)cc2n1 | inactive
c1ccc2[nH]c(-c3nc4ccccc4[nH]3)nc2c1 | 7.94 µM (active)
O=C(CSc1nnc2ccccn12)c1ccccc1 | 12.6 µM (active)
COC(=O)c1cc(NC(=O)c2sc3ccccc3c2Cl)cc(C(=O)OC)c1 | inactive
Cc1ccc(S(=O)(=O)Nc2nc(C)cc(N/N=C/c3ccc(O)cc3)n2)cc1 | inactive
CN(C)c1ccnc2sc(C(=O)c3ccccc3)c(N)c12 | 14.1 µM (active)
Cc1occc1C(=O)N1CCCc2ccccc21 | inactive
Cc1cccc(NC(=O)CSc2nnc(CNC(=O)c3cccc(C)c3)n2-c2ccccc2)c1 | inactive
COc1ccc(-n2c(SC)nc3sc4c(c3c2=O)CCN(C(C)=O)C4)cc1 | inactive
COc1ccc(-c2nc(CN3CCC(C(=O)NCCN(CC(C)C)CC(C)C)CC3)c(C)o2)cc1OC | inactive
O=C(NCCC1=CCCCC1)c1ccc(Cl)c([N+](=O)[O-])c1 | inactive
CCc1ccccc1N1CC(c2nc3ccccc3n2CCCCOc2ccccc2)CC1=O (stereo not drawn) | inactive
CCOc1ccc(CCNC(=O)c2csc3c2CCCCC3)cc1 | inactive
CCCCn1cc(S(=O)(=O)c2ccc(OCC)cc2)c(=O)c2cc(OC)c(OC)cc21 | inactive
NS(=O)(=O)c1ccc(NC(=O)COc2ccc(S(=O)(=O)NC3CCCCC3)cc2)cc1 | inactive
COc1ccccc1NC(=O)c1oc2ccccc2c1NC(=O)C(C)C | inactive
